“And” between values parts separate entries of the source, which are not always exact repeats. Identical values can stand only once. The whole screen tested about 5,500 compounds, of which about 2,000 (36%) were called active. Inconclusive results (about 18%) are left out. Cut-off read from the data, not from the text of the source: active = normalized growth mostly below about 0.91 (no sharp cut-off); inconclusive = no clear call, values can overlap the other calls; inactive = mostly above about 0.92. The list shows a part of the results.
Test: chemical genetic growth profiling, strain panel (AID 1159580);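 note: tested at 20 µM; growth read once vehicle control cultures reached saturation at 30 °C; 1 = growth at the plate median or of vehicle wells; lower values mean less growth of the strain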
Conditions: S. cerevisiae deletion strains, growth OD

Measured: normalized growth

NC(Cn1ccc(=O)c(O)c1)C(=O)O (configuration not stated)
inactive: locus YAL013W, strain DEP1, active compounds read low 1.01 | locus YAL021C, strain ccr4, active compounds read low 1 | locus YAL026C, strain drs2, active compounds read low 1.04 | locus YAL030W, strain snc1, active compounds read low 1.01 | locus YBL061C, strain skt5, active compounds read low 1.03 | locus YBR009C, strain hhf1, active compounds read low 0.992 | locus YBR021W, strain FUR4, active compounds read low 1.01 | locus YBR023C, strain chs3, active compounds read low 1.03 | locus YBR171W, strain sec66, active compounds read low 1.03 | locus YBR229C, strain ROT2, active compounds read low 1.02 | locus YBR231C, strain swc5, active compounds read low 1.01 | locus YBR279W, strain paf1, active compounds read low 1.03 | locus YCL011C, strain gbp2, active compounds read low 1.03 | locus YCL016C, strain dcc1, active compounds read low 1.04 | locus YCL029C, strain bik1, active compounds read low 0.98 | locus YCL061C, strain MRC1, active compounds read low 1.01 | locus YCL069W, strain vba3, active compounds read low 1.01 | locus YCR088W, strain abp1, active compounds read low 1.02 | locus YDL005C, strain med2, active compounds read low 1.03 | locus YDL035C, strain GPR1, active compounds read low 1.03 | locus YDL040C, strain nat1, active compounds read low 1.02 | locus YDL074C, strain BRE1, active compounds read low 1.03 | locus YDL101C, strain DUN1, active compounds read low 1.02 | locus YDL134C, strain PPH21, active compounds read low 1.01 | locus YDL185W, strain tfp1, active compounds read low 0.978 | locus YDL192W, strain arf1, active compounds read low 0.994 | locus YDR001C, strain nth1, active compounds read low 1.02 | locus YDR069C, strain doa4, active compounds read low 1.02 | locus YDR101C, strain arx1, active compounds read low 1 | locus YDR137W, strain rgp1, active compounds read low 1.05 | locus YDR150W, strain NUM1, active compounds read low 1.01 | locus YDR159W, strain sac3, active compounds read low 0.943 | locus YDR162C, strain NBP2, active compounds read low 1.02 | locus YDR195W, strain ref2 1.01 | locus YDR297W, strain sur2, active compounds read low 0.998 | locus YDR318W, strain mcm21, active compounds read low 0.992 | locus YDR334W, strain swr1, active compounds read low 1.02 | locus YDR335W, strain msn5, active compounds read low 1.03 | locus YDR388W, active compounds read low 0.993 | locus YDR392W, strain spt3, active compounds read low 0.959 | locus YDR502C, strain sam2, active compounds read low 1.01 | locus YEL003W, strain gim4, active compounds read low 1 | locus YEL037C, strain rad23, active compounds read low 1.02 | locus YEL061C, strain CIN8 (second series), active compounds read low 1.03 | locus YEL061C, strain CIN8, active compounds read low 1.01 | locus YER015W, strain faa2, active compounds read low 1.01 | locus YER016W, strain bim1, active compounds read low 1.05 | locus YER110C, active compounds read low 0.969 | locus YER111C, strain swi4, active compounds read low 1.02 | locus YER155C, strain BEM2 (second series), active compounds read low 1.01 | locus YER155C, strain BEM2, active compounds read low 1.01 | locus YER167W, strain BCK2, active compounds read low 1.03 | locus YFR010W, strain ubp6, active compounds read low 0.994 | locus YGL078C, strain dbp3, active compounds read low 1.01 | locus YGL086W, strain mad1, active compounds read low 1 | locus YGL167C, strain pmr1, active compounds read low 1.02 | locus YGL173C, strain kem1, active compounds read low 1 | locus YGL227W, strain vid30, active compounds read low 1.05 | locus YGL240W, strain doc1, active compounds read low 1 | locus YGL248W, strain PDE1, active compounds read low 1.02 | locus YGL253W, strain hxk2, active compounds read low 1.03 | locus YGR078C, strain PAC10, active compounds read low 1.02 | locus YGR135W, strain pre9, active compounds read low 1.02 | locus YGR229C, strain SMI1, active compounds read low 1.02 | locus YGR252W, strain gcn5, active compounds read low 1.07 | locus YHR013C, strain ard1, active compounds read low 1.05 | locus YHR027C, strain rpn1, active compounds read low 1.02 | locus YHR030C, strain SLT2, active compounds read low 1.01 and 1.02 | locus YHR079C, strain IRE1 (second series), active compounds read low 0.988 | locus YHR079C, strain IRE1, active compounds read low 1.04 | locus YHR094C, strain hxt1, active compounds read low 0.996 | locus YHR129C, strain ARP1, active compounds read low 1.01 | locus YHR142W, strain chs7, active compounds read low 1.03 | locus YHR200W, strain rpn10, active compounds read low 0.991 | locus YIL066C, strain RNR3, active compounds read low 1.02 | locus YIL073C, strain SPO22, active compounds read low 0.978 | locus YIL125W, strain kgd1, active compounds read low 1 | locus YIR030C, strain dcg1, active compounds read low 0.986 | locus YJL092W, strain hpr5, active compounds read low 1.01 | locus YJL095W, strain BCK1 (second series), active compounds read low 1.03 | locus YJL095W, strain BCK1, active compounds read low 1.02 and 1.01 | locus YJL115W, strain asf1, active compounds read low 1.02 | locus YJL129C, strain trk1, active compounds read low 1.03 | locus YJL134W, strain LCB3, active compounds read low 1.01 | locus YJL154C, strain vps35, active compounds read low 1.01 | locus YJL164C, strain tpk1, active compounds read low 0.996 | locus YJL166W, strain qcr8, active compounds read low 1.01 | locus YJL168C, strain set2, active compounds read low 0.99 | locus YJL187C, strain SWE1 (second series), active compounds read low 1.01 | locus YJL187C, strain SWE1, active compounds read low 1.01 | locus YJR043C, strain POL32, active compounds read low 1.01 | locus YJR066W, strain TOR1, active compounds read low 0.98

From PubChem BioAssay AID1159580 (chemical genetic matrix, 2015)
